Unmarked numbers belong to inactive results. Records with an inconclusive call do not appear. A call without a number means that no potency is given here. Calls of active or inactive are those of the source. Unless noted, calls come from the whole dose curve; as a rule, active = well fitted curve in the direction sought with a large enough effect in the repeat runs; inconclusive = weak or mixed curves; inactive = no such curve, though single readings can be large; an effect the other way counts as inactive or inconclusive.
Experiments:
[1] = target: Progesterone receptor (Homo sapiens) (UniProt P06401); assay: qHTS assay to identify small molecule agonists of the progesterone receptor (PR) signaling pathway (AID 1346784; calls by dose curve; note: nearly all actives have a fitted effect of over 30% in size)
Progesterone receptor (Homo sapiens), sequence (P06401 whole entry, looked up): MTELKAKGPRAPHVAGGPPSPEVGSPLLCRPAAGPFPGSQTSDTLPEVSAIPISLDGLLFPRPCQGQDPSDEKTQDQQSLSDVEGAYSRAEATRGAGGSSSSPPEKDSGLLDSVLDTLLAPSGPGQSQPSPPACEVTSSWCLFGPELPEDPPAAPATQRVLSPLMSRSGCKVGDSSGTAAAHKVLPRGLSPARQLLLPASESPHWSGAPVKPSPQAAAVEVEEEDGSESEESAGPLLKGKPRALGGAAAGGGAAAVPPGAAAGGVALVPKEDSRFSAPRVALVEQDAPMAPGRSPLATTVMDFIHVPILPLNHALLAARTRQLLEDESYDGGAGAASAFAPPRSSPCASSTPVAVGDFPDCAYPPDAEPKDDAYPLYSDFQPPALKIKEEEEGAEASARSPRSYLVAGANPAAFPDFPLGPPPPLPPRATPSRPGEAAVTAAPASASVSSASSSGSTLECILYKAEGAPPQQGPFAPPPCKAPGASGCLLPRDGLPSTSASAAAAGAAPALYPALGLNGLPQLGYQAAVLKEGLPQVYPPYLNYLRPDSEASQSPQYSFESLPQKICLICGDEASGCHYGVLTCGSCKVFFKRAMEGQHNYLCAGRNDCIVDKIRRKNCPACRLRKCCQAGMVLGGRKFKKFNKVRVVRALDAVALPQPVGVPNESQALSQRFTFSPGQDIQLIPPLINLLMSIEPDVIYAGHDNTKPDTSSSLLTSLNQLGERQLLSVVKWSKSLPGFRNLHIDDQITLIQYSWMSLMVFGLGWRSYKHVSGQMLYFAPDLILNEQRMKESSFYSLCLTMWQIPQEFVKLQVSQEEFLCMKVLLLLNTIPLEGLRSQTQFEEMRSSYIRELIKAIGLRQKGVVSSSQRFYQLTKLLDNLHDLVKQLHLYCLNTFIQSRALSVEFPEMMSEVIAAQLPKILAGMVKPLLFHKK
Summary of the method: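 Agonist mode, quantitative HTS format in a HEK 293T line expressing a UAS-controlled beta-lactamase reporter; 16 hr compound exposure at 37C in 2% charcoal-stripped FBS, then LiveBLAzer B/G FRET fluorescence.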

[2] = qHTS assay to identify small molecule antagonists of the progesterone receptor (PR) signaling pathway - cell viability counter screen (AID 1346798);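 note: HEK293T PR-UAS-bla cells stimulated with the agonist R5020; series mostly up to about 92 µM; nearly all actives have a fitted effect of over 50% in size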
Summary of the method: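 Same-well multiplex: after 16 hr at 37C with compound and R5020 stimulation, HEK293T cells carrying a UAS-bla reporter received LiveBLAzer substrate (2 hr RT), then CellTiter-Glo (30 min RT) for luminescent viability.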

[3] = qHTS assay to identify small molecule agonists of the progesterone receptor (PR) signaling pathway - cell viability counter screen (AID 1346799; calls by dose curve; note: nearly all actives have a fitted effect of over 45% in size; note: potency is the fitted concentration of half-maximal effect)
Summary of the method: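 Counter screen for cytotoxicity: compound-treated PR-UAS-bla HEK293T cells (16 hr, 37C, 5% CO2) were assayed with CellTiter-Glo, luminescence measured after 30 min at room temperature.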

[4] = qHTS assay to identify small molecule antagonists of the TGF-beta/Smad signaling pathway - cell viability counter screen (AID 1346824); note: nearly all actives have a fitted effect of over 50% in size
Summary of the method: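 SBE-bla HEK 293T cells were plated overnight at 37 C, then given compounds in DMSO plus TGF-beta1 (added as 0.25 ng/mL solution) for 5 hr. After the bla read, CellTiter-Glo was added to the same wells and luminescence read after 30 min at room temperature.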

[5] = qHTS assay to identify small molecule agonists of the TGF-beta/Smad signaling pathway - cell viability counter screen (AID 1346829); note: top concentration of the series differs between compounds; nearly all actives have a fitted effect of over 45% in size
Summary of the method: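 Compound-treated SBE-bla HEK 293T cells (5 hr, 37 C) were assessed for viability with CellTiter-Glo in parallel with the reporter read.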

[6] = target: Thyrotropin-releasing hormone receptor (Homo sapiens) (UniProt P34981); assay: qHTS assay to identify small molecule antagonists of the thyrotropin-releasing hormone receptor (TRHR) signaling pathway (AID 1346877; active = well fitted inhibition curve with a large enough effect in the repeat runs, not every such curve was filed as active; note: series mostly up to about 51 µM)
Thyrotropin-releasing hormone receptor (Homo sapiens), sequence (P34981 whole entry, looked up): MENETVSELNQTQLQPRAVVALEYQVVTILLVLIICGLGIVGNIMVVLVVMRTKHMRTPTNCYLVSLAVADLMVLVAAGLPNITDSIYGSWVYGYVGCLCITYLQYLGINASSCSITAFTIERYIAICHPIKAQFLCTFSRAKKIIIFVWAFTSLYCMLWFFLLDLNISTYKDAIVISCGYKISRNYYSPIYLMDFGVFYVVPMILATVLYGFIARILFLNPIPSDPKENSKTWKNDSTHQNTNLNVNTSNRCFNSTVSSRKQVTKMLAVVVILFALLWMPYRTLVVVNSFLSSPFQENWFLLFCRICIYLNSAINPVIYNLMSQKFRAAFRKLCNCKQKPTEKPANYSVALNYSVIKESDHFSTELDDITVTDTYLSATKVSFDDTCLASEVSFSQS
Summary of the method: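 Antagonist mode: after a 5 min room-temperature compound exposure, cells were stimulated with 1 nM (final) TRH. Dye-loaded TRHR-HEK293 cells were used, and calcium-dependent fluorescence was followed for 3 min, with 15-point titrations run in triplicate.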

[7] = target: Thyrotropin-releasing hormone receptor (Homo sapiens) (UniProt P34981); assay: qHTS assay to identify small molecule agonists of the thyrotropin-releasing hormone receptor (TRHR) signaling pathway (AID 1346891; calls by dose curve;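 note: HEK293 cells expressing TRHR with calcium dye readout; series mostly up to about 58 µM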)
Summary of the method: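 Agonist-mode calcium mobilisation screen: TRHR-transfected HEK293 cells cultured overnight (18 h), dye-loaded for 2 h at 37 °C, exposed to compounds, and monitored by fluorescence for 3 min.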

[8] = Caspase-3/7 induction in HepG2 cells by small molecules, qHTS assay (AID 1346978); note: nearly all actives have a fitted effect of over 15% in size
Summary of the method: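 Wild-type HepG2 cells (2,000/well) were settled 5 h at 37 C, 5% CO2, then exposed to compounds in DMSO for 17 h. Caspase-3/7 activity was read by luminescence 30 min after adding Caspase-Glo 3/7 reagent at room temperature.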

[9] = Caspase-3/7 induction in CHO-K1 cells by small molecules, qHTS cell viability counter screen (AID 1346979); note: nearly all actives have a fitted effect of over 35% in size; note: potency is the fitted concentration of half-maximal effect
Summary of the method: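 In the same wells as the caspase read, viability of compound-treated wild-type CHO-K1 cells was assessed using CellTiter-Fluor, added after 16hr at 37C and measured by fluorescence following 1hr further incubation.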

[10] = Caspase-3/7 induction in CHO-K1 cells by small molecules, qHTS assay (AID 1346980); note: nearly all actives have a fitted effect of over 15% in size
Summary of the method: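 Wild-type cells were seeded at 1,500 per well and settled 5 hr at 37 C, 5% CO2, then exposed to DMSO-dissolved compounds for 17 hr. Caspase-Glo 3/7 reagent was added, and luminescence was read after 30min at room temperature.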

[11] = Caspase-3/7 induction in HepG2 cells by small molecules, qHTS cell viability counter screen (AID 1346981); note: nearly all actives have a fitted effect of over 30% in size; note: potency is the fitted concentration of half-maximal effect
Summary of the method: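 CellTiter-Fluor fluorescence measured viability in the same wells used for Caspase-Glo 3/7. HepG2 (wild type) at 2,000 cells/well were pre-incubated 5 hr, dosed, and given reagent at 16 hr, with 1 hr further at 37C.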

[12] = target: Nuclear receptor subfamily 1 group I member 2 (Homo sapiens) (UniProt O75469); assay: Human pregnane X receptor (PXR) small molecule agonists, qHTS assay (AID 1346982); note: nearly all actives have a fitted effect of over 35% in size; note: potency is the fitted concentration of half-maximal effect
Nuclear receptor subfamily 1 group I member 2 (Homo sapiens), sequence (O75469 whole entry, looked up): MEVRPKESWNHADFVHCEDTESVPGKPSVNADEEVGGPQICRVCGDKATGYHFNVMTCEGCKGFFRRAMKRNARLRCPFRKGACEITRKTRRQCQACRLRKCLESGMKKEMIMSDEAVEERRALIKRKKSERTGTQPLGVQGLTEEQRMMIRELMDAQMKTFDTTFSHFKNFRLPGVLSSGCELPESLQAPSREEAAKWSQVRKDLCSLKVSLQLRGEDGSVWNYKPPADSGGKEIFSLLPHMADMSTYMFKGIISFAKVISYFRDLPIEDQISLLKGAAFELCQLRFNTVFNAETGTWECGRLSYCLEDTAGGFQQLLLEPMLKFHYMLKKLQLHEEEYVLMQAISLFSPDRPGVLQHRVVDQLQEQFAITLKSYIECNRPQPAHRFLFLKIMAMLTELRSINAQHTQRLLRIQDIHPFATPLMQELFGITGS
Summary of the method: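 Agonist mode: luminescence from ONE-Glo after 24 h compound exposure at 37C in HepG2 cells carrying hPXR-responsive CYP3A4 luciferase, plated in charcoal-stripped serum medium 5 h beforehand.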

[13] = target: Nuclear receptor subfamily 1 group I member 2 (Rattus norvegicus) (UniProt Q9R1A7); assay: Rat pregnane X receptor (rPXR) activation by small molecules, qHTS assay (AID 1346983); settings: rPXR luciferase reporter cells, One-Glo luminescence, 24 h; max activation: active compounds read high; note: nearly all actives have a fitted effect of over 20% in size; note: potency is the fitted concentration of half-maximal effect
Nuclear receptor subfamily 1 group I member 2 (Rattus norvegicus), sequence (Q9R1A7 whole entry, looked up): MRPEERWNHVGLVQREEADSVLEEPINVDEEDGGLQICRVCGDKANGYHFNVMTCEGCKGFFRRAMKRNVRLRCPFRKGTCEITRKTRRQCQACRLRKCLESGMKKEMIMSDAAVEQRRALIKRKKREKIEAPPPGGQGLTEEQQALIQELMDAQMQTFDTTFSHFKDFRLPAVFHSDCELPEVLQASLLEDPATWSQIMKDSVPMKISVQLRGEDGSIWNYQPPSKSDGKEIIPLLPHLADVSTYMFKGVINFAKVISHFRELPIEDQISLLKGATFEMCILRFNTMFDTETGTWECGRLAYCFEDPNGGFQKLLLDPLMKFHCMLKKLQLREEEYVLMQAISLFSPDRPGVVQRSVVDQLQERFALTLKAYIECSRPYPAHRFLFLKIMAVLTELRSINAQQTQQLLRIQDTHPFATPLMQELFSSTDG
Summary of the method: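 Cell-based rPXR luciferase reporter assay, 2,000 cells per well, rested 5hr at 37 C before compound addition in DMSO, then 24 hr at 37 C. One-Glo reagent was added and luminescence read after 30 min at room temperature.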

[14] = target: Nuclear receptor subfamily 1 group I member 2 (Homo sapiens) (UniProt O75469); assay: CYP3A4 induction through human pregnane X receptor (PXR) by small molecules, qHTS assay (AID 1346984); note: nearly all actives have a fitted effect of over 40% in size
Summary of the method: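 Read-out is luminescence after One-Glo addition, following a 3 hr, 37C incubation with Luciferin-IPA CYP3A4 substrate (3uM final). Before that, compounds were on DPX-2 cells (HepG2 co-transfected with PXR element plus CYP3A4-promoter luciferase) for 24 hr at 37C.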

[15] = target: Nuclear receptor subfamily 1 group I member 2 (Homo sapiens) (UniProt O75469); assay: Human pregnane X receptor (PXR) activation by small molecules, qHTS assay (AID 1346985); note: nearly all actives have a fitted effect of over 40% in size
Summary of the method: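 DPX-2 cells (HepG2 co-transfected with a PXR response element and a CYP3A4-promoter luciferase construct) were seeded at 2,000 per well, rested 5 hr at 37C, then exposed to DMSO-dissolved compounds for 24 hr. Activation was read as luciferase luminescence.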

[16] = target: Cytochrome P450 2D6 (Homo sapiens) (UniProt P10635); assay: Cytochrome P450 Family 2 Subfamily D Member 6 (CYP2D6) small molecule antagonists: luciferase reporter qHTS assay (AID 1671196); note: nearly all actives have a fitted effect of over 50% in size; note: potency is the fitted concentration of half-maximal effect
Cytochrome P450 2D6 (Homo sapiens), sequence (P10635 whole entry, looked up): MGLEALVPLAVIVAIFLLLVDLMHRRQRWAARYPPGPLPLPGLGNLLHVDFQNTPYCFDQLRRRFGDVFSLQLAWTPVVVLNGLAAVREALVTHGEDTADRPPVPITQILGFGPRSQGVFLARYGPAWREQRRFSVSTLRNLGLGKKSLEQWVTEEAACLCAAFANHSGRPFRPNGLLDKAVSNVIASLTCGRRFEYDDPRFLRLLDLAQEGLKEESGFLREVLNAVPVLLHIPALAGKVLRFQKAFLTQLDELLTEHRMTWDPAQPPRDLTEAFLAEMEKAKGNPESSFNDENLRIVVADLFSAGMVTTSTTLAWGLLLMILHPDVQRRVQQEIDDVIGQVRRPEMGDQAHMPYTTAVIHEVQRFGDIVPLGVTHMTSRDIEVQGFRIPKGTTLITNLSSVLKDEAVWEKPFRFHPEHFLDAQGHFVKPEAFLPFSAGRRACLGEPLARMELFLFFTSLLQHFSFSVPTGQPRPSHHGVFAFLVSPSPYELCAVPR
Summary of the method: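 CYP2D6 activity was followed as luminescence from its luciferin product after a 1 h NADPH-driven reaction at room temperature. Enzyme-substrate mix and compound were pre-incubated for 10 min, and the signal was read 20 min after adding detection reagent.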

[17] = target: Cytochrome P450 2C19 (Homo sapiens) (UniProt P33261); assay: Cytochrome P450 Family 2 Subfamily C Member 19 (CYP2C19) small molecule antagonists: luciferase reporter qHTS assay (AID 1671197); note: nearly all actives have a fitted effect of over 65% in size; note: potency is the fitted concentration of half-maximal effect
Cytochrome P450 2C19 (Homo sapiens), sequence (P33261 whole entry, looked up): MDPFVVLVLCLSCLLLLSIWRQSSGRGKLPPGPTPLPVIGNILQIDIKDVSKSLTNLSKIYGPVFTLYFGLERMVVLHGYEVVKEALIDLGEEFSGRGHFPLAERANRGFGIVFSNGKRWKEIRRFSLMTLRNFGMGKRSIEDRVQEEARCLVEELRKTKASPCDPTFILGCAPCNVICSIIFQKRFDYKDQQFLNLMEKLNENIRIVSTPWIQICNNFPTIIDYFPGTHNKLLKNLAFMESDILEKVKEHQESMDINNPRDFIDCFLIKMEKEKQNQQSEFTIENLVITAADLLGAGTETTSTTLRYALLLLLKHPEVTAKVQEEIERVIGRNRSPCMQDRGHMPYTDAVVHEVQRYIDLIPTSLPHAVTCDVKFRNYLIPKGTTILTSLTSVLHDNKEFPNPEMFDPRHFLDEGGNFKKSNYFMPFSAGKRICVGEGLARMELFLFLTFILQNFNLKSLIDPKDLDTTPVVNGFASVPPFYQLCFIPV
Summary of the method: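 P450-Glo CYP2C19 screening system; proluciferin substrate; DMSO compound stocks; 10 min RT preincubation; NADPH regeneration, 1 h at 37C; luciferin detection reagent, 20 min RT; luminescence as RLU.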

[18] = qHTS assay to identify small molecule agonists of the TGF-beta/Smad signaling pathway (AID 1346859; active = well fitted activation curve with a large enough effect in the signal ratio in the repeat runs, not every such curve was filed as active; the % refers to the signal ratio; note: series mostly up to about 77 µM)
Summary of the method: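 Smad-responsive beta-lactamase reporter cells (HEK 293T) received compounds from DMSO stocks after overnight attachment, were incubated 5 hr, then treated 2 hr with FRET substrate before dual-emission fluorescence measurement (405 nm excitation).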

[19] = Human pregnane X receptor (PXR) small molecule agonists, qHTS cell viability counter screen (AID 1346977); note: nearly all actives have a fitted effect of over 50% in size; note: potency is the fitted concentration of half-maximal effect
Summary of the method: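 Measures live-cell protease fluorescence (CellTiter-Fluor) in PXR-Luc HepG2 cells treated 24hr with compounds at 37C. Cells had 5hr to attach before pin transfer of DMSO solutions.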

| SMILES | Potency [1] | Potency [2] | Potency [3] | Potency [4] | outcome [5] | outcome [6] | Potency [7] | Potency [8] | Potency [9] | Potency [10] | Potency [11] | Potency [12] | max activation [13] | Potency [14] | Potency [15] | Potency [16] | Potency [17] | Potency [18] | Potency [19] | Potency [13] |
| --- | --- | --- | --- | --- | --- | --- | --- | --- | --- | --- | --- | --- | --- | --- | --- | --- | --- | --- | --- | --- |
| Nc1ncn([C@H]2C[C@H](O)[C@@H](CO)O2)c(=O)n1 | inactive | inactive | inactive | inactive | inactive | inactive | inactive | inactive | inactive | inactive | inactive | inactive | 10.4% | inactive | inactive | inactive | inactive | – | – | – |
| c1ccc(-c2ccccn2)nc1 | inactive | inactive | – | inactive | inactive | inactive | inactive | inactive | inactive | – | inactive | 24.3 µM (active) | – | – | – | inactive | – | inactive | inactive | – |
| CCCCC(CC)COC(=O)COc1ccc(Cl)cc1Cl (stereo unspecified) | inactive | inactive | inactive | inactive | inactive | inactive | inactive | inactive | inactive | inactive | inactive | – | – | – | – | – | 20.3 µM (active) | – | inactive | – |
| COS(=O)(=O)C(F)(F)F | inactive | – | – | inactive | inactive | inactive | inactive | inactive | inactive | inactive | inactive | inactive | – | – | – | inactive | inactive | inactive | – | – |
| O=C(OCCc1ccccc1)c1ccccc1 | inactive | inactive | – | inactive | inactive | inactive | inactive | inactive | inactive | inactive | inactive | inactive | – | – | – | – | – | inactive | inactive | – |
| CCOc1ccc(N)c([N+](=O)[O-])c1 | inactive | inactive | inactive | inactive | inactive | inactive | inactive | inactive | – | inactive | – | inactive | – | – | – | 71 µM (active) | 35.6 µM (active) | – | inactive | – |
| CCc1cc(C2=C(C(=O)O)N(c3ccccc3C(F)(F)F)S(=O)(=O)c3ccccc32)cc2c1OCO2 | inactive | – | – | inactive | inactive | inactive | inactive | inactive | 30.3 µM (active) | inactive | 15.2 µM (active) | inactive | – | – | – | inactive | 78.7 µM (active) | inactive | – | – |
| CCCCCCCCCCCCCCOS(=O)(=O)O | inactive | – | 30.6 µM (active) | inactive | inactive | inactive | inactive | inactive | – | inactive | inactive | inactive | – | – | – | inactive | inactive | inactive | inactive | – |
| Cn1c(=O)cc(Oc2ccc(F)cc2F)c2cnc(NCC(C)(C)O)nc21 | inactive | – | – | inactive | inactive | – | – | inactive | – | inactive | inactive | 43.3 µM (active) | – | – | – | – | 71 µM (active) | inactive | inactive | – |
| COC(=O)C1=C(C)NC(COC(N)=O)=C(C(=O)OC(C)C)C1c1cccc(Cl)c1Cl (stereo unspecified) | inactive | – | – | inactive | inactive | – | – | – | 13.3 µM (active) | inactive | – | – | – | – | – | – | – | – | inactive | – |
| CC(C)(COC(=O)c1ccccc1)COC(=O)c1ccccc1 | inactive | inactive | – | inactive | inactive | inactive | inactive | inactive | – | inactive | inactive | inactive | – | – | – | inactive | 20 µM (active) | inactive | inactive | – |
| Cc1nn(C)c(Oc2ccccc2)c1/C=N/OCc1ccc(C(=O)OC(C)(C)C)cc1 | inactive | inactive | – | inactive | inactive | inactive | inactive | inactive | 0.0154 µM (active) | inactive | – | 38.6 µM (active) | – | – | – | inactive | – | inactive | 0.0863 µM (active) | – |
| O=C(OCCCCCCOC(=O)c1ccccc1)c1ccccc1 | inactive | – | – | inactive | inactive | inactive | inactive | inactive | inactive | inactive | inactive | inactive | – | – | – | inactive | – | inactive | inactive | – |
| CC(=O)c1ccc2c(c1)N(CCCN1CCC(CCO)CC1)c1ccccc1S2 | inactive | – | – | inactive | inactive | – | – | inactive | 29.8 µM (active) | inactive | – | – | -2.34% | – | – | – | – | inactive | 26.6 µM (active) | – |
| COc1cc(Cl)c(OC)cc1N | inactive | inactive | – | inactive | inactive | inactive | inactive | inactive | inactive | inactive | inactive | 48.6 µM (active) | – | – | – | 63.3 µM (active) | – | inactive | inactive | – |
| COc1ccc(-c2nc3ccc(C4=NNC(=O)CC4C)cc3[nH]2)cc1 (stereo unspecified) | inactive | – | – | inactive | inactive | inactive | inactive | inactive | 23.7 µM (active) | inactive | inactive | 13.3 µM (active) | – | inactive | – | inactive | – | inactive | inactive | 22.4 µM (active) |
| CCCCC/C=C\C/C=C\CCCCCCCC(=O)NC(C)c1ccccc1 (stereo unspecified) | inactive | – | – | inactive | inactive | inactive | inactive | inactive | 26.6 µM (active) | inactive | inactive | 21.1 µM (active) | – | – | – | 4.36 µM (active) | 4.9 µM (active) | – | inactive | – |
